Experimental findings from PubChem BioAssay (EPA / NIEHS) are described below.

Assay [1] concerns the target human Retinoid X Receptor beta (RXRb), RXRB (gene 6257) (UniProt P28702). The experiment in a line: ATG_RXRb_TRANS: Attagene TRANS-FACTORIAL HepG2 Assay for human Retinoid X Receptor beta (RXRb) (AID 2283013; active means hit-call score of the fitted dose curve at least 0.9, where 1 is the maximum). The method in brief:
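Multiplexed TRANS reporter assay in HepG2; 24 h dosing; reporter mRNA by RT-PCR/CE fluorescence; gain-of-signal relative to DMSO.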

Read-out in assay [2]: E-selectin (Homo sapiens) (UniProt P16581)
The experiment in a line: BSK_3C_Eselectin: BioMAP Diversity Plus: 3C Assay for Eselectin Biomarker Activity (AID 2283015).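 Further: cell surface E-selectin protein quantified by ELISA 24 h after dosing.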 The settings on record: primary human endothelial cells (HUVEC); actives raise or lower the signal. The method in brief: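 ELISA read-out of E-selectin on endothelial monolayers after 24 h chemical treatment. Human umbilical vein primary cells served as the system, with DMSO defining baseline activity for bidirectional fitting.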

Read-out in assay [3]: Interleukin-1 alpha (IL1a), IL1A (gene 3552)
In words: BSK_BE3C_IL1a: BioMAP Diversity Plus: BE3C Assay for Interleukin-1 alpha (IL1a) Biomarker Activity (AID 2283016). The settings on record: primary human bronchial epithelial cells; actives raise or lower the signal. In short, it runs like this:
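Cultures of primary human bronchial epithelial cells receive test chemical. After 24 h, IL-1a is quantified by ELISA, while parallel wells are fixed in TCA and SRB-stained for total protein. Changes in either direction are fitted relative to DMSO.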

Read-out in assay [4]: Monocyte Chemoattractant Protein-1 (MCP1), CCL2 (gene 6347)
In words: BSK_3C_MCP1: BioMAP Diversity Plus: 3C Assay for Monocyte Chemoattractant Protein-1 (MCP1) Biomarker Activity (AID 2283017). As to conditions: primary human endothelial cells (HUVEC); actives raise or lower the signal. The method in brief:
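ELISA read-out of MCP-1 from human umbilical vein endothelial cell cultures harvested 24 h post-dosing. Gain or loss of signal was fitted relative to DMSO.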

Read-out in assay [5]: Monocyte Chemoattractant Protein-1 (MCP1), CCL2 (gene 6347)
In words: BSK_4H_MCP1: BioMAP Diversity Plus: 4H Assay for Monocyte Chemoattractant Protein-1 (MCP1) Biomarker Activity (AID 2283018). The settings on record: primary human endothelial cells (HUVEC); actives raise or lower the signal. In short, it runs like this:
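Readout: MCP-1 ELISA on compound-treated HUVEC, sampled 24 h post-dosing. Baseline and negative control DMSO; bidirectional fit. Overt toxicity checked alongside by sulforhodamine B protein staining at time of biomarker measurement.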

Read-out in assay [6]: Human Leukocyte Antigen - DR isotype (HLADR), HLA-DRA (gene 3122)
In words: BSK_3C_HLADR: BioMAP Diversity Plus: 3C Assay for Human Leukocyte Antigen - DR isotype (HLADR) Biomarker Activity (AID 2283019). The settings on record: primary human endothelial cells (HUVEC); actives raise or lower the signal. The method in brief: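 ELISA readout of surface HLA-DR on human umbilical vein endothelium, taken 24 h after chemical treatment. Gain- and loss-of-signal were both fitted relative to DMSO.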

Read-out in assay [7]: Interleukin-8 (IL8), CXCL8 (gene 3576)
In words: BSK_3C_IL8: BioMAP Diversity Plus: 3C Assay for Interleukin-8 (IL8) Biomarker Activity (AID 2283020). The settings on record: primary human endothelial cells (HUVEC); actives raise or lower the signal. The method in brief:
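Human vascular endothelial cells (umbilical vein) in the 3C system; IL-8 level detected by ELISA at 24 h post-dose, with DMSO as baseline.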

Read-out in assay [8]: Monokine induced gamma interferon (MIG), CXCL9 (gene 4283)
The experiment in a line: BSK_3C_MIG: BioMAP Diversity Plus: 3C Assay for Monokine induced gamma interferon (MIG) Biomarker Activity (AID 2283021).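 On AC50: MIG protein level measured by immunoassay in the treated endothelial cultures.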 The settings on record: primary human endothelial cells (HUVEC); actives raise or lower the signal. The method in brief: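 After 24 h of treatment, human umbilical vein endothelial cultures (3C system) had their MIG biomarker level determined by ELISA, with DMSO serving as negative control.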

A short description of assay [9]: BSK_3C_SRB: Viability Assessment in the BioMAP Diversity Plus: 3C Assay (AID 2283023).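 Further: fitted both ways against DMSO so a hit may be signal rise or drop.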 As to conditions: primary human endothelial cells (HUVEC). In short, it runs like this:
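Absorbance at 560 nm of sulforhodamine B-stained (0.1%) total protein served as a cytotoxicity readout in human umbilical vein endothelial cells, 24 h after chemical treatment. Signal was fitted bidirectionally relative to DMSO.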

Read-out in assay [10]: Matrix Metallopeptidase 1 (MMP1), MMP1 (gene 4312)
In words: BSK_BE3C_MMP1: BioMAP Diversity Plus: BE3C Assay for Matrix Metallopeptidase 1 (MMP1) Biomarker Activity (AID 2283024). As to conditions: primary human bronchial epithelial cells; actives raise or lower the signal. The method in brief: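 Dose cells, wait 24 h, run MMP1 ELISA; cells are human bronchial epithelial primaries. Both increases and decreases relative to DMSO counted.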

Read-out in assay [11]: Pselectin, SELP (gene 6403)
In words: BSK_4H_Pselectin: BioMAP Diversity Plus: 4H Assay for Pselectin Biomarker Activity (AID 2283026). The settings on record: primary human endothelial cells (HUVEC); actives raise or lower the signal. In short, it runs like this:
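Human vascular endothelium from umbilical vein; P-selectin measured by ELISA at 24 h post-dose, with cytotoxicity checked by sulforhodamine B total-protein staining in parallel cultures (0.1% SRB after 10% TCA fixation, read at 560 nm).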

The nature of assay [12]: BSK_4H_SRB: Viability Assessment in the BioMAP Diversity Plus: 4H Assay (AID 2283027).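 Further: cells exposed to compound for 24 h before staining.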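 On AC50: curves fitted both ways versus DMSO so AC50 may be loss or gain.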 The settings on record: primary human endothelial cells (HUVEC). In short, it runs like this:
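Human umbilical vein endothelial cells were dosed with chemical and, after 24 h, fixed with 10% TCA, stained with 0.1% sulforhodamine B, and read at 560 nm to give total protein as a cytotoxicity measure. Bidirectional fitting relative to DMSO control.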

A short description of assay [13]: BSK_BE3C_SRB: Viability Assessment in the BioMAP Diversity Plus: BE3C Assay (AID 2283028).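 On AC50: fitted both ways so AC50 may mark signal gain or loss versus DMSO.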 As to conditions: primary human bronchial epithelial cells. The method in brief: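 Cells (human bronchial epithelial, primary) are treated with chemicals, and after 24 h the parallel cultures are fixed in 10% TCA. These are then stained with 0.1% SRB and read at 560 nm. Gain or loss of signal is fitted relative to DMSO.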

Read-out in assay [14]: Thrombomodulin, THBD (gene 7056)
In words: BSK_3C_Thrombomodulin: BioMAP Diversity Plus: 3C Assay for Thrombomodulin Biomarker Activity (AID 2283029). The settings on record: primary human endothelial cells (HUVEC); actives raise or lower the signal. In short, it runs like this:
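Thrombomodulin ELISA, human primary HUVEC, 24 h post-dose; data fitted in both directions relative to DMSO.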

Read-out in assay [15]: Urokinase-type plasminogen activator receptor (uPAR), PLAUR (gene 5329)
The experiment in a line: BSK_4H_uPAR: BioMAP Diversity Plus: 4H Assay for Urokinase-type plasminogen activator receptor (uPAR) Biomarker Activity (AID 2283030). The settings on record: primary human endothelial cells (HUVEC); actives raise or lower the signal. In short, it runs like this: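 Cell-surface uPAR ELISA signal, measured 24 h after dosing human umbilical vein endothelial cells, was analyzed with bidirectional fitting relative to DMSO. Parallel SRB staining of total protein tracked overt cytotoxicity.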

Assay [16] has as its target human Vitamin D Receptor (VDR), VDR (gene 7421) (UniProt P11473). The experiment in a line: ATG_VDR_TRANS: Attagene TRANS-FACTORIAL HepG2 Assay for human Vitamin D Receptor (VDR) (AID 2283022; active means hit-call score of the fitted dose curve at least 0.9, where 1 is the maximum). In short, it runs like this: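 Steps: transfect HepG2 with GAL4-UAS-driven reporter constructs; dose compounds 24 h; isolate RNA, reverse-transcribe, PCR-amplify with 6-FAM-labelled primer extension and HpaI digestion; quantify fragments by capillary electrophoresis relative to DMSO.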

The nature of assay [17]: BSK_3C_Vis: BioMAP Diversity Plus: 3C Assay for Morphology Visualization (AID 2283025).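 Further: fitted both ways so gain or loss versus DMSO counts.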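 On AC50: light microscopy image of cell morphology used as background control.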 As to conditions: primary human endothelial cells (HUVEC). The method in brief: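 Endothelial cells from human umbilical vein were treated with test chemicals for 24 h and inspected by light microscopy for changes in cell conformation.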
Assay [18] deals with human Thyroid Receptor alpha (THRa1), THRA (gene 7067) (UniProt P10827). The experiment in a line: ATG_THRa1_TRANS: Attagene TRANS-FACTORIAL HepG2 Assay for human Thyroid Receptor alpha (THRa1) (AID 2283014; active means hit-call score of the fitted dose curve at least 0.9, where 1 is the maximum). In short, it runs like this: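 Reporter transcript induction, read by capillary electrophoresis of 6-FAM-labelled RT-PCR products, reflects activity of a transfected THRa1-Gal4 fusion in HepG2 liver cells. Cells were dosed for 24 h; activity was fitted in the positive direction against DMSO.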
Chain of human Thyroid Receptor alpha (THRa1), THRA (gene 7067) (P10827 whole entry, looked up, the tested form may be a part): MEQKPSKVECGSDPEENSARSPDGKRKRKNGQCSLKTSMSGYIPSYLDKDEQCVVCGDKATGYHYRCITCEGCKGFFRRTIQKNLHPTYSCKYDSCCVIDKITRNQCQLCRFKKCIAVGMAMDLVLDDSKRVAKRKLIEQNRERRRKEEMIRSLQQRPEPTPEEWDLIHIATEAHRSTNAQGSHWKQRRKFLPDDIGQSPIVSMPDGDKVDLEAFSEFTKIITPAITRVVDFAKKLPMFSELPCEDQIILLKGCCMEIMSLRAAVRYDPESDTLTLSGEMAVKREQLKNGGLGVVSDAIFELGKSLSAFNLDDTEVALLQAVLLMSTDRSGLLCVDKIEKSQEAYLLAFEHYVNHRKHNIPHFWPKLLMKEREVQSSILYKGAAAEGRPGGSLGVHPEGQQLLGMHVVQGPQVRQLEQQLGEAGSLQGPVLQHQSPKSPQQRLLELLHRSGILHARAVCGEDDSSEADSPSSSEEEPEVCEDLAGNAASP

Several values for one entry are separate records, joined by “and”; a condition that tells them apart may be missing. Equal entries are not always repeated. Results filed as inconclusive are left out. The source holds several records for some structures; these can differ, active in one and inactive in another. Activity calls are given as the source filed them. How the source made its calls, unless noted: active means hit-call score of the fitted dose curve at least 0.9, where 1 is the maximum; inactive means score below 0.9.

Chain of human Retinoid X Receptor beta (RXRb), RXRB (gene 6257) (P28702 whole entry, looked up): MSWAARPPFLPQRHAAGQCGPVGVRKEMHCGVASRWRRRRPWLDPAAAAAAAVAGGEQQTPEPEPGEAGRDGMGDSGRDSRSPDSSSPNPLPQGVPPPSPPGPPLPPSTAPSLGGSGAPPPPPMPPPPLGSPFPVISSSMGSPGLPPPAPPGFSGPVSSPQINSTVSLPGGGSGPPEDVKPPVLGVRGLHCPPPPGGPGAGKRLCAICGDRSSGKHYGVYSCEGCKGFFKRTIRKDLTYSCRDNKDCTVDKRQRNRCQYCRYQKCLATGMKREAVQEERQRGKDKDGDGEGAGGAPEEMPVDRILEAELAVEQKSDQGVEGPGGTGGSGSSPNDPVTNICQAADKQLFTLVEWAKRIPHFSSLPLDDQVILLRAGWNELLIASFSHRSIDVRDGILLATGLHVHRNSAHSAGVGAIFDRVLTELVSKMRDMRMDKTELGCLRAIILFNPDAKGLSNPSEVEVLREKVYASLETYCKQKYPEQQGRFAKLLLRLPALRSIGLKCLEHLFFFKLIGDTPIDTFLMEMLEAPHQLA
Chain of human Vitamin D Receptor (VDR), VDR (gene 7421) (P11473 whole entry, looked up, the tested form may be a part): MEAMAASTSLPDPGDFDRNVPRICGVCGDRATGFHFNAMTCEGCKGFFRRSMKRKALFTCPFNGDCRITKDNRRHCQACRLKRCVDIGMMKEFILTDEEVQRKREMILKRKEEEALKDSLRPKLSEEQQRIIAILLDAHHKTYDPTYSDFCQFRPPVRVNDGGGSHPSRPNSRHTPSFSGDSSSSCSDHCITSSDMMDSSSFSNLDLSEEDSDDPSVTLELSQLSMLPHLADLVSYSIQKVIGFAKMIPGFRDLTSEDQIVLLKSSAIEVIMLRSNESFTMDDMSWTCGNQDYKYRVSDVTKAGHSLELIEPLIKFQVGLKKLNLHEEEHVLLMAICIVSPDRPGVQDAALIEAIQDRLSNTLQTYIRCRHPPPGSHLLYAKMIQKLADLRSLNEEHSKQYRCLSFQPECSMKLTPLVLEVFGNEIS
Chain of E-selectin (Homo sapiens) (P16581 whole entry, looked up): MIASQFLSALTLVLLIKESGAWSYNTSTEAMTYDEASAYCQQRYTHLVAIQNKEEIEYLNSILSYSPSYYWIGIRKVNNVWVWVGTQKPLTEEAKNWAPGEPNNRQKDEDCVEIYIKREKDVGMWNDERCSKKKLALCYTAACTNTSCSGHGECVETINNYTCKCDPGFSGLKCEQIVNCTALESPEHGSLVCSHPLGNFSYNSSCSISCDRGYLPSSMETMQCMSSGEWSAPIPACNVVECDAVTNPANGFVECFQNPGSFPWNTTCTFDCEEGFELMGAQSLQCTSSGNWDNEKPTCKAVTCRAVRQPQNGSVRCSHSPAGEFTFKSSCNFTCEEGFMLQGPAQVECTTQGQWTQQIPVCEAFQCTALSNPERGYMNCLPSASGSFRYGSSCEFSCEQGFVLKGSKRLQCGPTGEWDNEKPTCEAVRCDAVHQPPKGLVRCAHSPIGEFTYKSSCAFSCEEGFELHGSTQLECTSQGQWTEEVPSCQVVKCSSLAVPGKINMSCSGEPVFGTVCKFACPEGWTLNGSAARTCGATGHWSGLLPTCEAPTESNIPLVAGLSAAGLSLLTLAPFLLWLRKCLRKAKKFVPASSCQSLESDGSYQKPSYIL

For the compound `CC(Cc1ccc(OCC(=O)O)cc1)NCC(O)c1csc(C(F)(F)F)n1` (configuration not stated), the result in assay [1], in assay [2], in assay [3], in [4], in [5] and in assay [6] was inactive. Moreover, the outcome in [7], in assay [8], in [9], in assay [10], in assay [11] and in [12] was inactive. For the same compound, the result in [13], in assay [14] and in assay [15] was inactive.
`ClC(Cl)=C(c1ccc(Cl)cc1)c1ccccc1Cl`: the AC50 in assay [1] was 27.7 µM (active); in assay [3], 14.2 µM (active); in assay [4] it was 12.1 µM (active); in assay [5], 5.93 µM (active); in assay [6] it was 10.4 µM (active); in assay [7], 11.8 µM (active). The AC50 in assay [8] is 29.2 µM (active); in [9], 7.99 µM (active); in [11] it was 10.6 µM (active); in [12] it was 12.6 µM (active); in assay [13], 10.5 µM (active). Besides, the compound was classed as inactive in [16], in [10] and in assay [14].
Take `ClC(Cl)(Cl)c1ccccc1`: the result in [2], in assay [3], in [4], in assay [5], in assay [6] and in assay [7] was inactive. The result in [8], in assay [16], in [9], in assay [10], in [17] and in [11] was inactive. The result in [12], in [13] and in assay [14] was inactive.
Regarding `FC(F)(F)C(F)(C(F)(F)F)C(F)(F)C(F)(F)CC1CO1` (configuration not stated), the result in assay [18], in assay [3], in assay [4], in assay [5], in assay [6] and in assay [7] was inactive. Also, the result in assay [8], in assay [16], in assay [9], in [10], in assay [11] and in assay [12] was inactive. For the same compound, the outcome in assay [13] and in [14] was inactive. In [10], the AC50 is 2.33 µM (active).
Regarding `CCCCOCC1CO1` (configuration not stated), the result in assay [16] was inactive.
On to `O=S(=O)(F)C(F)(F)C(F)(F)C(F)(F)C(F)(F)C(F)(F)C(F)(F)C(F)(F)C(F)(F)F`, for which the result in assay [18], in assay [2], in assay [3], in assay [4], in assay [5] and in assay [6] was inactive. The result in [7], in assay [8], in [16], in [9], in assay [10] and in assay [11] was inactive. The result in [12], in [13] and in assay [14] was inactive.
With `Cc1ccc2c(c1N)C(=O)c1ccccc1C2=O`, the outcome in [1], in [18], in assay [2], in assay [3], in assay [4] and in assay [5] was inactive. Also, the outcome in [7], in assay [8], in assay [10], in [11], in [12] and in [13] was inactive. Moreover, the result in assay [14] and in assay [15] was inactive. Besides, the results for the AC50 in assay [6], in assay [9] and in [17] were 15 µM (active), 4.25 µM (active) and 13.6 µM (active), respectively.
`C=CC(=O)OCC(F)(F)C(F)F`: the compound was called inactive in assay [18], in assay [3], in [4], in assay [5], in [7] and in assay [8]. Moreover, the result in [9], in assay [10], in [11], in [12], in [13] and in [14] was inactive. Also, the AC50 in [6] is 41.1 µM (active) and 43.6 µM (active); in [11], 19.2 µM (active); in assay [14], 8.19 µM (active).

A word on the AC50: it is the concentration giving half of the maximal activity seen.
